Assay results reported in PubChem BioAssay AID504334 (NMMLSC, 2011).
Several values for one entry are separate records, joined by “and”; a condition that tells them apart may be missing. Equal values may be shown once.

experiment: AGP1-GFP expression modulators, hit retest, confirmation, cell-based, flow cytometry, S. cerevisiae, cherry pick set 3 (AID 504334);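 further: median GFP fluorescence per well by flow cytometry over the all cells gate; ratio of sample to mean DMSO control signal so DMSO = 100% not 0%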; settings: S. cerevisiae AGP1-GFP strain, 3 h, at 10 µM, active compounds read high;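 active means response relative to DMSO over 150%; inconclusive means yeast strain with under 70 recorded events; inactive means the rest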

Percent response vs DMSO, inactive:
COc1ccccc1-c1cc(C(F)(F)F)nc(S(=O)(=O)CCCC(=O)NC(C)C)n1 104% and 99.8%
Nc1[nH]c(=O)nc(Nc2ccccc2)c1N=O 101%
Cc1ccc(Nc2cc(=O)[nH]c(=O)[nH]2)cc1C 95.8%
C[n+]1cccc2cccc([O-])c21 98.8%
Brc1ccc2ncnc(NCc3ccccc3)c2c1 94.8%
CC(=O)NC(C)c1cc(Cl)c2cccnc2c1O (configuration not stated) 102%
Cc1ccc(Nc2cc(=O)[nH]c(=O)[nH]2)cc1Cl 102%
COc1ccc(-c2cc(C(F)(F)F)nc(S(C)(=O)=O)n2)cc1OC 106% and 113%
COC1=C/C(=C/c2c(N)n3cc(C)sc3nc2=O)C=CC1=O 100%
OCCN1CCN(c2ncnc3ccc(Br)cc23)CC1 99.8%
Cc1cccc(C)c1Nc1ncnc(N)c1[N+](=O)[O-] 102%
CN(C)CCCNc1cc(O)c2ncccc2c1 105%
CS(=O)(=O)c1nc(-c2ccc(F)cc2)cc(C(F)(F)F)n1 114%
O=C(O)CCS(=O)(=O)c1nc(-c2cccs2)cc(C(F)(F)F)n1 111%
O=C(Nc1ccccc1Cl)ON=C1c2ccccc2-c2ccccc21 99.1%
Cc1ccc2c(C)ccc(O)c2n1 102%
CSc1nc(S(C)(=O)=O)nc2[nH]c(=O)[nH]c12 103%
